# Measurements reported in the supplement of paper PMC10121225.
# Counter-ions that a name gives are not always drawn.
# System: hN + hpA co-culture (H1 iNGN2 human neurons + human primary astrocytes)
# Experiment: presynaptic density (SYNAPSIN1 puncta per MAP2 neurite area), Z-score vs DMSO controls; higher = more presynaptic puncta (synapse-promoting)
# Conditions: 3 µM; 72 h
# 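Further: immunostained co-cultures imaged by high-content microscopy, Z-score per plate against mean and SD of 0.1% DMSO wells, compounds added on differentiation day 18, analysed day 21.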
row,SMILES,presynaptic density (Z-score)
1,CC1C(=O)OC2C(O)C34C5CC(C(C)(C)C)C36C(OC(=O)C6O)OC4(C(=O)O5)C12O (stereo not drawn) [Ginkgolide B],-0.504
2,O=C(Nc1cccc(Cl)c1)Nc1ncc(CCNc2ncnc3ccsc23)s1 [SNS-314 Mesylate],-0.232
3,CC(C)CC(=O)Nc1n[nH]c2c1CN(C(=O)C1CCN(C)CC1)C2(C)C,-2.75
4,CC[C@H](NC(=O)[C@H](C)NC)C(=O)N1C[C@@H](O)C[C@H]1Cc1c(-c2[nH]c3cc(F)ccc3c2C[C@@H]2C[C@H](O)CN2C(=O)[C@H](CC)NC(=O)[C@H](C)NC)[nH]c2cc(F)ccc12 [Birinapant],0.314
5,O=C(Nc1cccnc1)N1CCC(Cc2cccc(Oc3ccc(C(F)(F)F)cn3)c2)CC1,-1.87
6,CNC(=O)c1ccc2cc([C@@]3(O)CCn4cncc43)ccc2c1 [TAK-700 (Orteronel)],0.215
7,Cc1ccc(S(=O)(=O)n2c(N)nc3ccccc32)cc1 [ML130 (Nodinitib-1)],0.396
8,CCCCN1CCCCC1C(=O)Nc1c(C)cccc1C (stereo not drawn) [Bupivacaine HCl],-0.239
9,NC(=O)N1c2ccccc2CC(=O)c2ccccc21,0.372
10,COC1CCN(C(=O)c2cc(Cc3n[nH]c(=O)c4ccccc34)ccc2F)CC1,0.144
11,O=C(Nc1ccccc1Br)N[C@@H]1CCN(c2ccc(C(F)(F)F)cn2)C1,-1.47
12,CC(C)c1onc(-c2c(Cl)cccc2Cl)c1COc1ccc(/C=C/c2cccc(C(=O)O)c2)c(Cl)c1,-0.576
13,Cc1cc(Nc2ncc(Cl)c(Nc3ccccc3S(=O)(=O)C(C)C)n2)c(OC(C)C)cc1C1CCNCC1,0.147
